# Experiments:
# Test in all cases: PBM binding z-score (relative to random genomic background probes); higher = stronger binding; sequences stand for … in GC…GCGATTGACAGCGTAGAATGAAGG
# [1] = tested on: PPARg:RXRa DBDmut IVT, anti-RXR (DBD mutation: RXRa K156A/R161A, NR concentration 270 nM, RXRa partner concentration 90 nM)
# Procedure, shortened: (§1)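 On custom Agilent 4×180K arrays, double-stranded probes with 34-nt variable regions carried direct-repeat seeds, single-nucleotide variants, half-site ablations or random human genomic background. Ligand-free nuclear receptor dimers were applied for 1 h, and binding was read with antibodies against each partner (one per run). Binding z-scores come from regression-normalized fluorescence, with the random background probes as reference.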
# [2] = tested on: PPARg:RXRa IVT, anti-PPARg (NR concentration 270 nM, RXRa partner concentration 90 nM)
# Procedure, shortened: as §1
# [3] = tested on: PPARg DBDmut:RXRa IVT, anti-PPARg (DBD mutation: PPARg1 K132A/R137A, NR concentration 270 nM, RXRa partner concentration 90 nM)
# Procedure, shortened: as §1
# [4] = tested on: PPARg DBDmut IVT, anti-PPARg (DBD mutation: PPARg1 K132A/R137A, NR concentration 270 nM)
# Procedure, shortened: as §1
# [5] = tested on: PPARg homodimer (NR concentration 180 nM)
# Procedure, shortened: as §1
# [6] = tested on: PXR:RXRa (NR concentration 270 nM, RXRa partner concentration 90 nM)
# Procedure, shortened: as §1
# [7] = tested on: PXR homodimer (NR concentration 270 nM)
# Procedure, shortened: as §1
# [8] = tested on: RARa:RXR (NR concentration 270 nM, RXRa partner concentration 90 nM)
# Procedure, shortened: as §1
# [9] = tested on: RARa homodimer (NR concentration 270 nM)
# Procedure, shortened: as §1
# [10] = tested on: RARb:RXRa (NR concentration 270 nM, RXRa partner concentration 90 nM)
# Procedure, shortened: as §1
sequence,measurement,setting,value
CCTCGGAGGACATCAGGAGGTCAGAGCTGCCAGA,PBM binding z-score,[1],-0.368
same,PBM binding z-score,[2],0.307
same,PBM binding z-score,[3],-1.23
same,PBM binding z-score,[4],-1.84
same,PBM binding z-score,[5],1.23
same,PBM binding z-score,[6],2.19
same,PBM binding z-score,[7],0.0732
same,PBM binding z-score,[8],2.43
same,PBM binding z-score,[9],0.115
same,PBM binding z-score,[10],2.74
CTCGAATGGTCGTGCTCAGGTGAGTATACCAAAC,PBM binding z-score,[1],-0.307
same,PBM binding z-score,[2],0.137
same,PBM binding z-score,[3],-1.36
same,PBM binding z-score,[4],0.0362
same,PBM binding z-score,[5],-1
same,PBM binding z-score,[6],-0.335
same,PBM binding z-score,[7],-0.382
same,PBM binding z-score,[8],0.107
same,PBM binding z-score,[9],0.169
same,PBM binding z-score,[10],0.0892
CTCGGAAGGTCGGTTGAGGTGAGTATACGGATAA,PBM binding z-score,[1],-0.598
same,PBM binding z-score,[2],0.491
same,PBM binding z-score,[3],-0.365
same,PBM binding z-score,[4],-0.461
same,PBM binding z-score,[5],0.527
same,PBM binding z-score,[6],1.84
same,PBM binding z-score,[7],-0.347
same,PBM binding z-score,[8],0.849
same,PBM binding z-score,[9],-0.2
same,PBM binding z-score,[10],1.89
ACAGACAGCTGATGAAGGTAACTCAGGCTATCAT,PBM binding z-score,[1],-0.796
same,PBM binding z-score,[2],-0.158
same,PBM binding z-score,[3],0.246
same,PBM binding z-score,[4],0.14
same,PBM binding z-score,[5],0.00151
same,PBM binding z-score,[6],-0.216
same,PBM binding z-score,[7],-0.158
same,PBM binding z-score,[8],0.0124
same,PBM binding z-score,[9],0.287
same,PBM binding z-score,[10],-0.232
TGTCAAAGTTCAAAGGTAACGTATGTATCCACAC,PBM binding z-score,[1],0.0702
same,PBM binding z-score,[2],4.53
same,PBM binding z-score,[3],1.85
same,PBM binding z-score,[4],1.93
same,PBM binding z-score,[5],2.61
same,PBM binding z-score,[6],5.65
same,PBM binding z-score,[7],3.95
same,PBM binding z-score,[8],6.64
same,PBM binding z-score,[9],1.84
same,PBM binding z-score,[10],5.04
TCGAGTAGGTTAGTCAGGGCATTCAGCCAACATA,PBM binding z-score,[1],1.73
same,PBM binding z-score,[2],1.72
same,PBM binding z-score,[3],0.0156
same,PBM binding z-score,[4],-0.832
same,PBM binding z-score,[5],0.613
same,PBM binding z-score,[6],0.173
same,PBM binding z-score,[7],0.204
same,PBM binding z-score,[8],0.135
same,PBM binding z-score,[9],0.35
same,PBM binding z-score,[10],0.484
TCTTGTAGATCAAGCGGGTTAAGAAAGCCTGAGT,PBM binding z-score,[1],1.69
same,PBM binding z-score,[2],0.202
same,PBM binding z-score,[3],-0.333
same,PBM binding z-score,[4],-0.182
same,PBM binding z-score,[5],-0.174
same,PBM binding z-score,[6],0.313
same,PBM binding z-score,[7],-0.037
same,PBM binding z-score,[8],0.0624
same,PBM binding z-score,[9],-0.21
same,PBM binding z-score,[10],0.093
CCTCGGAGGACAGAAGGTCAGCGCTGTCCGCTTT,PBM binding z-score,[1],-0.144
same,PBM binding z-score,[2],0.0652
same,PBM binding z-score,[3],-1.29
same,PBM binding z-score,[4],-1.5
same,PBM binding z-score,[5],1.24
same,PBM binding z-score,[6],1.96
same,PBM binding z-score,[7],-0.497
same,PBM binding z-score,[8],2.76
same,PBM binding z-score,[9],0.504
same,PBM binding z-score,[10],3.68
TCTTGTAGATCAATTGAGGTTAAGAAAGTGCGCT,PBM binding z-score,[1],2.06
same,PBM binding z-score,[2],1.34
same,PBM binding z-score,[3],0.476
same,PBM binding z-score,[4],0.929
same,PBM binding z-score,[5],0.486
same,PBM binding z-score,[6],2.84
same,PBM binding z-score,[7],0.38
same,PBM binding z-score,[8],1.68
same,PBM binding z-score,[9],0.164
same,PBM binding z-score,[10],0.758
CCTTACGGGTCACGAGCTTATAGCACGACGAGCG,PBM binding z-score,[1],3.78
same,PBM binding z-score,[2],4.75
same,PBM binding z-score,[3],2.37
same,PBM binding z-score,[4],2.07
same,PBM binding z-score,[5],3.27
same,PBM binding z-score,[6],3.85
same,PBM binding z-score,[7],-0.361
same,PBM binding z-score,[8],5.25
same,PBM binding z-score,[9],0.902
same,PBM binding z-score,[10],4.42
ATCTCTAGGTAAGACTCAGTTCATTGAAGAACGC,PBM binding z-score,[1],2.32
same,PBM binding z-score,[2],1.16
same,PBM binding z-score,[3],1.33
same,PBM binding z-score,[4],1.23
same,PBM binding z-score,[5],1.13
same,PBM binding z-score,[6],2.6
same,PBM binding z-score,[7],4.35
same,PBM binding z-score,[8],1.04
same,PBM binding z-score,[9],1.62
same,PBM binding z-score,[10],0.694
CGTCCAGGGTCAAGGTCAGTGAAAGAGACTCGAA,PBM binding z-score,[1],1.82
same,PBM binding z-score,[2],4.14
same,PBM binding z-score,[3],0.455
same,PBM binding z-score,[4],0.241
same,PBM binding z-score,[5],3.01
same,PBM binding z-score,[6],4.77
same,PBM binding z-score,[7],0.845
same,PBM binding z-score,[8],5.13
same,PBM binding z-score,[9],1.53
same,PBM binding z-score,[10],5.23
TAGCCTAGGTAATGGGCCAGTATACCACGCGAAC,PBM binding z-score,[1],-0.319
same,PBM binding z-score,[2],0.78
same,PBM binding z-score,[3],-0.42
same,PBM binding z-score,[4],-0.561
same,PBM binding z-score,[5],-0.148
same,PBM binding z-score,[6],-0.351
same,PBM binding z-score,[7],-0.609
same,PBM binding z-score,[8],-0.221
same,PBM binding z-score,[9],-0.573
same,PBM binding z-score,[10],-0.295
CCTACTGGGCTACGAAAGGTCATTGATTCAGTGA,PBM binding z-score,[1],3.98
same,PBM binding z-score,[2],3.65
same,PBM binding z-score,[3],-0.45
same,PBM binding z-score,[4],0.321
same,PBM binding z-score,[5],3.32
same,PBM binding z-score,[6],5.08
same,PBM binding z-score,[7],1.74
same,PBM binding z-score,[8],5.44
same,PBM binding z-score,[9],0.708
same,PBM binding z-score,[10],3.88
CTCGAAAGGTCGTGCTCAGGTGAATATACCAAAC,PBM binding z-score,[1],0.879
same,PBM binding z-score,[2],2.15
same,PBM binding z-score,[3],0.682
same,PBM binding z-score,[4],0.68
same,PBM binding z-score,[5],1.34
same,PBM binding z-score,[6],3.6
same,PBM binding z-score,[7],0.506
same,PBM binding z-score,[8],4.28
same,PBM binding z-score,[9],0.678
same,PBM binding z-score,[10],3.92
CCTATTAGTTGACGATAAGGGCAACCGAAGCTCG,PBM binding z-score,[1],0.107
same,PBM binding z-score,[2],-0.036
same,PBM binding z-score,[3],0.257
same,PBM binding z-score,[4],0.471
same,PBM binding z-score,[5],1.85
same,PBM binding z-score,[6],0.261
same,PBM binding z-score,[7],0.241
same,PBM binding z-score,[8],0.847
same,PBM binding z-score,[9],1.05
same,PBM binding z-score,[10],1.33
GGAACGAGGGCAACTTGATAGCAGAGTTTGATGG,PBM binding z-score,[1],4.45
same,PBM binding z-score,[2],3.29
same,PBM binding z-score,[3],0.236
same,PBM binding z-score,[4],0.0207
same,PBM binding z-score,[5],0.796
same,PBM binding z-score,[6],0.872
same,PBM binding z-score,[7],0.418
same,PBM binding z-score,[8],0.629
same,PBM binding z-score,[9],0.251
same,PBM binding z-score,[10],2.72
GCTGCTAGGGCAACTGATGGTCAGCTAAAGCTCG,PBM binding z-score,[1],2.82
same,PBM binding z-score,[2],1.23
same,PBM binding z-score,[3],-0.683
same,PBM binding z-score,[4],-1.08
same,PBM binding z-score,[5],-0.93
same,PBM binding z-score,[6],-0.816
same,PBM binding z-score,[7],-0.96
same,PBM binding z-score,[8],-0.619
same,PBM binding z-score,[9],-1.23
same,PBM binding z-score,[10],1.56
GCTCGGAGGACAAGGTAAGAGCTTTGTCCGTAGA,PBM binding z-score,[1],-0.716
same,PBM binding z-score,[2],-0.298
same,PBM binding z-score,[3],-1.26
same,PBM binding z-score,[4],-1.29
same,PBM binding z-score,[5],-1.16
same,PBM binding z-score,[6],-0.574
same,PBM binding z-score,[7],-1.14
same,PBM binding z-score,[8],-0.493
same,PBM binding z-score,[9],-1.14
same,PBM binding z-score,[10],0.88
CAAACTAGGTCAAGGTCAACGTCGGTTTGTGCCA,PBM binding z-score,[1],8.4
same,PBM binding z-score,[2],8.81
same,PBM binding z-score,[3],6.29
same,PBM binding z-score,[4],2.23
same,PBM binding z-score,[5],4.73
same,PBM binding z-score,[6],5.27
same,PBM binding z-score,[7],1.97
same,PBM binding z-score,[8],5.42
same,PBM binding z-score,[9],2.12
same,PBM binding z-score,[10],5.36
ATATGTAGGTTATCGGGTCATCCAGTTTGCGCAT,PBM binding z-score,[1],7.5
same,PBM binding z-score,[2],7.73
same,PBM binding z-score,[3],3.61
same,PBM binding z-score,[4],3.11
same,PBM binding z-score,[5],3.09
same,PBM binding z-score,[6],3.98
same,PBM binding z-score,[7],5.45
same,PBM binding z-score,[8],4.35
same,PBM binding z-score,[9],1.79
same,PBM binding z-score,[10],2.96
CATACAGGGTCAGCTAAGCCAGAGTAGGGACGGC,PBM binding z-score,[1],1.39
same,PBM binding z-score,[2],2.48
same,PBM binding z-score,[3],1.15
same,PBM binding z-score,[4],0.523
same,PBM binding z-score,[5],1.5
same,PBM binding z-score,[6],2.16
same,PBM binding z-score,[7],-0.442
same,PBM binding z-score,[8],3.02
same,PBM binding z-score,[9],0.0387
same,PBM binding z-score,[10],3.9
TCTGGTTGGTCACGGAGGTCACACACGACGGGTA,PBM binding z-score,[1],1.74
same,PBM binding z-score,[2],3.7
same,PBM binding z-score,[3],1.34
same,PBM binding z-score,[4],1.67
same,PBM binding z-score,[5],4.27
same,PBM binding z-score,[6],4.9
same,PBM binding z-score,[7],2.06
same,PBM binding z-score,[8],4.93
same,PBM binding z-score,[9],2
same,PBM binding z-score,[10],4
GGAACGAGGGCAAAGTTGATGGCATCTGTCGACG,PBM binding z-score,[1],4.48
same,PBM binding z-score,[2],4.33
same,PBM binding z-score,[3],0.423
same,PBM binding z-score,[4],0.295
same,PBM binding z-score,[5],0.411
same,PBM binding z-score,[6],1.39
same,PBM binding z-score,[7],0.213
same,PBM binding z-score,[8],1.59
same,PBM binding z-score,[9],-0.52
same,PBM binding z-score,[10],2.48
